According to PubChem BioAssay (Tox21):
Unmarked numbers belong to inactive results. Records with an inconclusive call do not appear. A call without a number means that no potency is given here. Activity calls are given as the source filed them. Unless noted, calls come from the whole dose curve; as a rule, active = well fitted curve in the direction sought with a large enough effect in the repeat runs; inconclusive = weak or mixed curves; inactive = no such curve, though single readings can be large; an effect the other way counts as inactive or inconclusive.

Tests used:
[1] = qHTS assay to identify small molecule antagonists of the retinoid acid receptor (RAR) signaling pathway - cell viability counter screen (AID 1159551); note: nearly all actives have a fitted effect of over 35% in size
Method in brief: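 Cytotoxicity counter screen: ATP content quantified by CellTiter-Glo luminescence in C3RL4 cells treated 6 hr at 37 C with compound and retinol (1 uM final). Cells plated at 1,000/well and cultured overnight before dosing.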

[2] = qHTS assay to identify small molecule antagonists of the retinoic acid receptor (RAR) signaling pathway (AID 1159552; note: nearly all actives have a fitted effect of over 50% in size)
Method in brief: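 Readout: luciferase luminescence, 30 min post-reagent at RT. Setup: C3RL4 RARE reporter cells, compounds plus retinol 1 uM final, 6 hr incubation at 37 C and 5% CO2.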

[3] = qHTS assay to identify small molecule agonists of the retinoic acid receptor (RAR) signaling pathway (AID 1159553); note: potency is the fitted concentration of half-maximal effect
Method in brief: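 Luminescence was measured 30 min after luciferase reagent addition at room temperature. Before that, C3RL4 reporter cells (1,000 per well, plated overnight) were treated with compound for 6 hr at 37 C and 5% CO2.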

[4] = qHTS assay to identify small molecule antagonists of the estrogen related receptor (ERR) signaling pathway from Tox21 library - cell viability counter screen (AID 1224834); note: nearly all actives have a fitted effect of over 30% in size
Method in brief: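 CellTiter-Fluor fluorescence, read after 30 min at 37 C, measures viability of ERR cells. Cells plated at 2,000/well and incubated 6 h before pin-tool compound addition, then exposed 17.5 hours at 37 C.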

[5] = biological target: Luciferin 4-monooxygenase (Photinus pyralis) (UniProt P08659); assay: qHTS assay to identify small molecule inhibitors of firefly luciferase (AID 1224835); note: nearly all actives have a fitted effect of over 25% in size; note: potency is the fitted concentration of half-maximal effect
Method in brief: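 Inhibition of purified Photinus luciferase is measured by luminescence. Substrate levels (D-luciferin, ATP) sit at their KM values. Each compound is tested in a concentration series.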

[6] = qHTS assay to identify small molecule agonists of the constitutive androstane receptor (CAR) signaling pathway - cell viability counter screen (AID 1224836); note: nearly all actives have a fitted effect of over 45% in size
Method in brief: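 Compound titrations (15 concentrations) went onto HepG2-CYP2B6-hCAR cells 4 h after seeding, alongside PK11195 at a final 0.75 uM; a 23 h, 37 C/5% CO2 incubation preceded CellTiter-Fluor viability measurement.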

[7] = qHTS assay to identify small molecule antagonists of the constitutive androstane receptor (CAR) signaling pathway - cell viability counter screen (AID 1224837); note: nearly all actives have a fitted effect of over 45% in size
Method in brief: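 Cytotoxicity counter-screen: CellTiter-Fluor fluorescence after 23 h compound exposure (15-point qHTS) in double-stable HepG2-CYP2B6-hCAR cells, with 50 nM CITCO added.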

[8] = biological target: Nuclear receptor subfamily 1 group I member 3 (Homo sapiens) (UniProt Q14994); assay: qHTS assay to identify small molecule antagonists of the constitutive androstane receptor (CAR) signaling pathway (AID 1224838);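 note: HepG2 cells stably expressing hCAR with CYP2B6 luciferase reporter stimulated by CITCO; nearly all actives have a fitted effect of over 40% in size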
Method in brief: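 Antagonism measured as luciferase signal (ONE-Glo, 30 min, room temperature) in CAR-stimulated cells: HepG2-CYP2B6-hCAR double-stable line exposed 24 hr at 37 C to compound in a 15-point series plus 50 nM CITCO.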

[9] = biological target: Nuclear receptor subfamily 1 group I member 3 (Homo sapiens) (UniProt Q14994); assay: qHTS assay to identify small molecule agonists of the constitutive androstane receptor (CAR) signaling pathway (AID 1224839);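 note: HepG2 cells stably carrying human CAR and a CYP2B6 luciferase reporter; nearly all actives have a fitted effect of over 15% in size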
Method in brief: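 In this screen, CAR-driven CYP2B6 promoter activity is measured by luminescence in HepG2-CYP2B6-hCAR cells after 24 h with test compounds and 0.75 uM PK11195 (final concentration).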

[10] = qHTS assay to identify small molecule antagonists of the estrogen related receptor signaling pathway with the pleiotropic PPARgamma coactivator (PGC) from Tox21 10K library - cell viability counter screen (AID 1224840; active = well fitted cell-killing curve with a large enough effect in the repeat runs, not every such curve was filed as active; note: nearly all actives have a fitted effect of over 40% in size)
Method in brief: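 Counter-screen for cytotoxicity: after 17.5 h compound exposure at 37 C, CellTiter-Fluor reagent added to PGC/ERR cells for 30 min and fluorescence read. Cells were seeded at 2,000 per well 6 h before dosing.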

[11] = qHTS assay to identify small molecule antagonists of the estrogen related receptor signaling pathway with the pleiotropic PPARgamma coactivator (PGC) from Tox21 10K library (AID 1224841; call rule not given here; note: actives are mostly falling curves and most rising ones were filed inactive; nearly all actives have a fitted effect of over 50% in size)
Method in brief: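 Luminescence (One-Glo, 30 min at room temperature) after 18 h compound treatment at 37 C of PGC/ERR reporter cells plated at 2,000 cells/well and settled 6 h beforehand.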

[12] = biological target: Thyrotropin receptor (Homo sapiens) (UniProt P16473); assay: qHTS assay to identify small molecule agonists of the thyroid stimulating hormone receptor (TSHR) signaling pathway (AID 1224843; calls by dose curve; note: nearly all actives have a fitted effect of over 45% in size)
Method in brief: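 Agonist activity read as cAMP rise via d2/cryptate HTRF competition, 1 h room-temperature detection, in HEK293 cells expressing TSHR. Fifteen-point titrations, each run in triplicate, with a 30 min room-temperature incubation beforehand.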

[13] = qHTS assay to identify small molecule agonists of the hypoxia (HIF-1) signaling pathway - cell viability counter screen (AID 1224844; calls by dose curve; note: nearly all actives have a fitted effect of over 50% in size)
Method in brief: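 Cytotoxicity measured by CellTiter-Glo ATP luminescence in the wells also read for beta-lactamase signal. Cells were HRE-bla ME-180 (2,000/well, 0.5% dialyzed FBS), exposed to compounds for 17 h at 37C.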

[14] = qHTS assay to identify small molecule agonists of H2AX (AID 1224845; active = well fitted activation curve with a large enough effect in the signal ratio in the repeat runs, not every such curve was filed as active; the % refers to the signal ratio)
Method in brief: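 Phospho-H2AX Ser139 measured by HTRF (ex 320 nm; em 665 and 620 nm) after 24 hr antibody incubation. Compounds, 15 concentrations, 0.76% DMSO, were applied to CHO-K1 cells for 3hr at 37C before lysis.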

[15] = qHTS assay to identify small molecule agonists of the estrogen related receptor (ERR) signaling pathway from Tox21 library (AID 1224849; calls by dose curve; note: nearly all actives have a fitted effect of over 15% in size); details: ERR reporter cell line, ONE-Glo luciferase, 18 h; at 92.4 µM (top of the series) unless noted
Method in brief: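 Luminescent agonist read-out (One-Glo, 30-minute room-temperature incubation) following 18-hour compound treatment at 37 C of the ERR cell line, which had been plated 6 hours before dosing.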

[16] = qHTS RealTime-Glo MT Cell Viability Assay in HepG2 cells - 24 hour (AID 1224867); note: nearly all actives have a fitted effect of over 50% in size
Method in brief: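 Real-time, nonlytic viability: 600 HepG2 cells/well mixed with NanoLuc enzyme plus prosubstrate; 5 h settle, compound (DMSO) added by pintool; luminescence monitored over 40 h at 37 C.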

[17] = qHTS assay to identify small molecule agonists of the hypoxia (HIF-1) signaling pathway (AID 1224846; active = well fitted activation curve with a large enough effect in the signal ratio in the repeat runs, not every such curve was filed as active; the % refers to the signal ratio)
Method in brief: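 Compounds added to ME-180 cells carrying hypoxia-response-element beta-lactamase reporter (0.5% dialyzed FBS, 5 h preplating), 17 h at 37C; agonist activity detected by CCF4-AM B/G FRET read-out.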

[18] = qHTS assay to identify small molecule agonists of H2AX - cell viability counter screen (AID 1224847; calls by dose curve; note: top concentration of the series differs between compounds; nearly all actives have a fitted effect of over 30% in size)
Method in brief: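 Read-out: CellTiter-Glo luminescence, 30 min RT. Cells: wild-type CHO-K1, 1000/well, 10% FBS, plated overnight at 37C. Treatment: 15 concentrations, 3 hr, 37C, 0.76% DMSO.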

[19] = qHTS assay to identify small molecule antagonists of the estrogen related receptor (ERR) signaling pathway from Tox21 library (AID 1224848); note: nearly all actives have a fitted effect of over 50% in size
Method in brief: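 Luciferase luminescence (ONE-Glo, 30 min room temperature) was the read-out. Cells of the NTP-supplied ERR line, 2,000 per well, were given 6 h at 37 C before compound addition in DMSO and 18 h exposure at 37 C.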

[20] = qHTS assay to identify small molecule agonists of the estrogen related receptor signaling pathway with the pleiotropic PPARgamma coactivator (PGC) from Tox21 10K library (AID 1224842); note: nearly all actives have a fitted effect of over 15% in size
Method in brief: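 Luminescence from One-Glo (30 min, room temperature) measured after PGC/ERR cells had 18 h at 37 C with pinned compound (23 nL in DMSO). Cells had been seeded at 2,000 per well and pre-incubated 6 h.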

Sequence of Luciferin 4-monooxygenase (Photinus pyralis) (P08659 whole entry, looked up): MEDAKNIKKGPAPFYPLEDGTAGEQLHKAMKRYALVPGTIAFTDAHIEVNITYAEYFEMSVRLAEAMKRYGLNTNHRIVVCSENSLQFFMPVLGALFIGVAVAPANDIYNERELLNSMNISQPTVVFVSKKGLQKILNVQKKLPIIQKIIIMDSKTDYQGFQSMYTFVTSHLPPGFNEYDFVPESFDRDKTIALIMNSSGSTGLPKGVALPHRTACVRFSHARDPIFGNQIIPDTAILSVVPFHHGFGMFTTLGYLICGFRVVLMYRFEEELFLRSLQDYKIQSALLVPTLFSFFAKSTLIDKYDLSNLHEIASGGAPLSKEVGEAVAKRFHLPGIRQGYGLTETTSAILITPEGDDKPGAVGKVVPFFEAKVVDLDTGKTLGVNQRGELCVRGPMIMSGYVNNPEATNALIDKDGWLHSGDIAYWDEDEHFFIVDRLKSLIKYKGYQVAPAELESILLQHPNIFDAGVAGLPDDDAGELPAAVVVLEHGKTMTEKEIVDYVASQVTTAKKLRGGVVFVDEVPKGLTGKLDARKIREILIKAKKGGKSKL
Sequence of Nuclear receptor subfamily 1 group I member 3 (Homo sapiens) (Q14994 whole entry, looked up): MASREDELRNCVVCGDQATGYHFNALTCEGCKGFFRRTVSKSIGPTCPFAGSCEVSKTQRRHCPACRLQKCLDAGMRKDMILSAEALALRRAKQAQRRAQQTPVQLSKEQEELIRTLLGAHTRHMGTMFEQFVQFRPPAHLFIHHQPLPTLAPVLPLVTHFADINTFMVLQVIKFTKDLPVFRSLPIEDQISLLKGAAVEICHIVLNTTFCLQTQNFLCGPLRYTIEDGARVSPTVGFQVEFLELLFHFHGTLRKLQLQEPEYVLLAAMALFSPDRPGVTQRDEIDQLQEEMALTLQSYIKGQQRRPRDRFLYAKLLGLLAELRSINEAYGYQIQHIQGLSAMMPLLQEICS
Sequence of Thyrotropin receptor (Homo sapiens) (P16473 whole entry, looked up): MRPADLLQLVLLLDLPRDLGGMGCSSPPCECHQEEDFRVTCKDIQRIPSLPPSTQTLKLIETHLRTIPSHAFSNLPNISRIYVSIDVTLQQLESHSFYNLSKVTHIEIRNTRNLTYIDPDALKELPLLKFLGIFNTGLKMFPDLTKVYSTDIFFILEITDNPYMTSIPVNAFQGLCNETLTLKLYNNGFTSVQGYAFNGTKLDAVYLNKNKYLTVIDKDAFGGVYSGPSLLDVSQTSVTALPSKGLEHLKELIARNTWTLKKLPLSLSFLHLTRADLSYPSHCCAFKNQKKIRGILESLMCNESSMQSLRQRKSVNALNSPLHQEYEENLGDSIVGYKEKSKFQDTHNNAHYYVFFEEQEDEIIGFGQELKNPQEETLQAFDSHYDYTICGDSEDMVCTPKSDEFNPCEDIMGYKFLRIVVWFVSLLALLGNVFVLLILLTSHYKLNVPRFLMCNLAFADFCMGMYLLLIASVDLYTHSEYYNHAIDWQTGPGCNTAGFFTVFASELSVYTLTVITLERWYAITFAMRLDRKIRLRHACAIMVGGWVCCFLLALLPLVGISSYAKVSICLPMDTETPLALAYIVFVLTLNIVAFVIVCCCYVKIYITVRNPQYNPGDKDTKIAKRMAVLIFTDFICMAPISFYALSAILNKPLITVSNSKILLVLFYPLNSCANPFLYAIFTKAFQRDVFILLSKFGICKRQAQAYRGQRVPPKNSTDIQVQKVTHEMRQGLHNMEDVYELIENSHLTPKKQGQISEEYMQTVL

Row | SMILES | outcome [1] | outcome [2] | Potency [3] | outcome [4] | Potency [5] | outcome [6] | outcome [7] | outcome [8] | Potency [9] | outcome [10] | Potency [11] | Potency [12] | outcome [13] | outcome [14] | activity change, positive = activation [15] | outcome [16] | outcome [17] | outcome [18] | outcome [19] | Potency [20]
1 | CC/C=C/CCCCCCCCCCOC(C)=O | inactive | inactive | inactive | inactive | inactive | inactive | inactive | inactive | inactive | inactive | inactive | inactive | inactive | inactive | 0.111% | inactive |  |  |  | 
2 | CC(=O)OC/C=C(/C)CCC=C(C)C | inactive | inactive | inactive | inactive | inactive | inactive | inactive | inactive | inactive | inactive |  | inactive | inactive | inactive |  | inactive | inactive | inactive |  | 
3 | CC/C=C\CCOC(=O)c1ccccc1 | inactive | inactive | 68.6 µM (active) | inactive | 7.1 µM (active) | inactive | inactive | inactive | inactive | inactive | inactive | inactive | inactive |  | 5.28% | inactive | inactive | inactive | inactive | 
4 | CCCCC(CC)CCC(CC(C)C)OS(=O)(=O)O (configuration not stated) | inactive | inactive | inactive | inactive | inactive | inactive | inactive | inactive | inactive | inactive |  | inactive | inactive | inactive |  | inactive | inactive | inactive |  | 
5 | CCOC(=O)CC(C(C)=O)C(C)=O | inactive | inactive | inactive | inactive | inactive | inactive | inactive | inactive | inactive | inactive |  | inactive | inactive | inactive |  | inactive |  |  |  | 
6 | COc1cnc(NS(=O)(=O)c2ccc(N)cc2)nc1 | inactive | inactive | inactive | inactive | inactive | inactive | inactive |  | inactive | inactive | inactive | inactive | inactive | inactive | 4.16% [at 42.5 µM] | inactive | inactive | inactive |  | 
7 | CCCCCCC(=O)c1ccccc1 | inactive | inactive | 54.5 µM (active) | inactive | 7.1 µM (active) | inactive | inactive | inactive |  | inactive | inactive | inactive | inactive | inactive | 3.5% | inactive | inactive | inactive | inactive | inactive
8 | O=C(c1ccccc1)c1cccc(O)c1 | inactive | inactive | inactive | inactive | inactive | inactive | inactive | inactive |  | inactive |  | inactive | inactive | inactive |  | inactive | inactive |  |  | 
9 | COC(=O)/C=C(\C)CCC=C(C)C | inactive | inactive | inactive | inactive | inactive | inactive | inactive |  |  | inactive | inactive | inactive | inactive | inactive | 1.22% | inactive | inactive | inactive | inactive | 
10 | CCOC(=O)CN1CCCC1=O | inactive | inactive | inactive | inactive | inactive | inactive | inactive |  | inactive | inactive |  |  | inactive | inactive |  | inactive | inactive | inactive |  | 
11 | Clc1ccc2c(c1)Nc1ccccc1S2 | inactive | inactive | inactive | inactive | inactive | inactive | inactive | inactive |  | inactive |  | inactive | inactive |  |  | inactive | inactive | inactive |  | 
12 | C=CCCCCCCCCOC(C)=O | inactive | inactive | inactive | inactive | inactive | inactive | inactive |  |  | inactive | inactive |  | inactive | inactive | 7.36% | inactive | inactive | inactive |  | inactive
13 | CC1=C(O)C(=O)CO1 | inactive | inactive | inactive | inactive | inactive | inactive | inactive | inactive | inactive | inactive |  |  | inactive | inactive |  | inactive |  | inactive |  | 
14 | NNC(=O)OCc1ccccc1 | inactive | inactive | inactive | inactive | inactive | inactive | inactive | inactive |  | inactive | inactive | inactive | inactive | inactive | -10.3% | inactive | inactive | inactive | inactive | 
15 | Cc1nc2ccc(Cl)cc2[nH]1 | inactive | inactive | inactive | inactive | inactive | inactive | inactive | inactive |  | inactive |  | inactive | inactive | inactive |  | inactive | inactive | inactive |  | 
16 | COC(=O)c1ccccc1Cl | inactive | inactive | inactive | inactive | inactive | inactive | inactive | inactive | inactive | inactive |  |  | inactive | inactive |  | inactive |  | inactive |  | 
17 | CCCC(=O)CC | inactive | inactive | inactive | inactive | inactive | inactive | inactive |  | inactive | inactive |  | inactive | inactive | inactive |  | inactive | inactive | inactive |  | 
